Source: PubChem
HT1080NT lethal: qHTS for induction of synthetic lethality in tumor cells producing 2HG: qHTS for the HT-1080-NT fibrosarcoma cell line. HT-1080-NT fibrosarcoma viability, CellTiter-Glo ATP luminescence, 48 h. Potency, µM (series often up to 46.1 µM), for the others: top-dose activity, negative = less viability, usual class: cytotoxic. 360,000 compounds, 1.6% hits;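 also: NT is the 2HG producing partner of a matched IDH1 knockdown line; 0% = DMSO-treated cells and -100% = media-only wells without cells; nearly all actives have a fitted effect of over 55% in size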
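Fibrosarcoma NT cells, 750 per well in 5% FBS RPMI, were exposed to compound for 48 hours. Viability: CellTiter-Glo luminescence.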
HT1080 IDH1KD tx: qHTS for induction of synthetic lethality in tumor cells producing 2HG: qHTS for the HT-1080-IDH1KD cell line; HT-1080 IDH1 knockdown viability, ATP luminescence, 48 h; Potency, µM (doses to about 46.1 µM), without a hit: top-dose activity, negative = toxicity, hits mostly cytotoxic; AID 686971, 2013; 360,000 compounds, 2% hits;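 also: 0% = DMSO wells and -100% = cell-free medium wells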
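Knockdown cells (IDH1KD HT-1080) received compounds 2 h after plating at 750 cells/well and were kept 48 h at 37 °C in 5% FBS RPMI. A CellTiter-Glo luminescence read gave % activity for curve fitting.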
KB-V1 cytotox: qHTS assay for MDR1-selective chemotherapeutics: Primary screen using the drug-selected MDR subline cells KB-V1; KB-V1 MDR cells viability, CellTiter-Glo, 72 h; Potency, µM (top dose mostly 46.1 µM), usual class: cytotoxic; 400,000 compounds, 3.4% hits; AID 1347076, 2019; also: % is scaled to controls: 0 for no effect and ±100 for the full control effect; nearly all actives have a fitted effect of over 60% in size
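qHTS viability screen in drug-selected KB-V1 MDR cells: 72 h compound treatment at 37 degrees C, ATP luminescence end point.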
KB-3-1 cytotox: qHTS assay for MDR1-selective chemotherapeutics: Primary screen using the parental adenocarcinoma cell KB-3-1. KB-3-1 viability, CellTiter-Glo ATP luminescence, 72 h. Potency, µM (highest dose often 46.1 µM), most hits filed as cytotoxic. 400,000 compounds, 1.4% hits; also: % is scaled to controls: 0 for no effect and ±100 for the full control effect; nearly all actives have a fitted effect of over 60% in size
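Viability of parental KB-3-1 cells, measured by CellTiter-Glo luminescence, followed a 72 h incubation at 37 °C with pinned compounds in phenol-red-free DMEM containing 10% FBS.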
MCF10A rerep: A quantitative high throughput screen for small molecules that induce DNA re-replication in MCF 10a normal breast cells | MCF 10A DNA re-replication, Hoechst nuclear intensity, 48 h | Potency, µM (titrated, usually from 46.1 µM), for the others: top-dose activity, positive = re-replication, usual class: activators | AID 624296, 2012 | 350,000 compounds, 2.9% hits; also: % of control where 0% means no effect; nearly all actives have a fitted effect of over 50% in size
SW480 rereplic: A quantitative high throughput screen for small molecules that induce DNA re-replication in SW480 colon adenocarcinoma cells. 340,000 compounds, 1.8% hits. AID 624297, 2012. Potency, µM (doses to about 46.1 µM), without a hit: top-dose re-replication activation, hits mostly activators. SW480 DNA re-replication, Hoechst DNA content imaging, 48 h; also: % of control where 0% means no effect; nearly all actives have a fitted effect of over 55% in size
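Compounds, transferred as 23 nL by pin tool, were incubated with cells for 48 hr; DNA content per nucleus was then quantified by Hoechst staining and fluorescence plate imaging.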
Active calls of the source: *; i = inactive; u = inconclusive; x = no result given. An excerpt weighted towards active compounds, which were near 8% of everything screened. Calls follow the shape of the dose curve; as a rule, active = well fitted curve in the direction sought with a large enough effect; inconclusive = small, poorly fitted or top-dose-only effect, or another doubt; inactive = no such curve, though single readings can be large; an effect the other way counts as inactive or inconclusive. Potency is read from the fitted curve at half-maximal effect.

SMILES	HT1080NT lethal	HT1080 IDH1KD tx	KB-V1 cytotox	KB-3-1 cytotox	MCF10A rerep	SW480 rereplic
c1cc2cc(CNc3nc(NCC4CC4)nc4ccsc34)ccc2o1	u	13µM*	u	i	x	x
N#Cc1ccc(NC(=O)COc2ccccc2C(=O)Nc2ccccc2)cc1	x	x	u	i	x	x
Cc1ccc(-c2c(C#N)c(N)n3c(nc4ccccc43)c2C#N)cc1	u	u	u	13µM*	18µM*	18µM*
CCCSc1nc(-c2ccccc2)[nH]c1S(=O)(=O)c1ccc(C)cc1	x	x	i	i	x	x
COc1cc(OC)c(NC(=O)CSC2=Nc3ccccc3N=C(c3ccc(F)cc3)C2)cc1Cl	x	x	i	i	x	x
OC(CNCc1ccccc1F)COc1cccc2ccccc12 (stereo not given)	u	15µM*	i	i	u	21µM*
CCN(CC)S(=O)(=O)c1cc(NC(=O)CNc2cccc(S(=O)(=O)N3CCOCC3)c2)ccc1C	6.5µM*	18µM*	i	8.2µM*	21%	11%
CCCCN(C)CCNC(=O)c1cc(=O)[nH]c2ccc(S(=O)(=O)N3CCCCCC3)cc12	x	x	u	i	x	x
CCc1ccc(CNC(=O)c2cnc3sc(N4CCCCC4)nn3c2=O)cc1	x	x	u	i	x	x
CCCNc1ccc(-c2nc(-c3ccncc3)no2)cc1[N+](=O)[O-]	x	x	i	i	x	x
Cn1c(C=O)c(-c2ccc3c(c2)OCCO3)c2ccccc21	-10%	-1%	i	i	16µM*	4%
CCN(C(=O)CSc1ncc(S(=O)(=O)c2ccc(C)c(Cl)c2)c(=O)[nH]1)c1cccc(C)c1	x	x	i	i	x	x
Cn1cc(C(=O)NCc2ccccc2)c(=O)c2cc(S(=O)(=O)N3CCCCCC3)ccc21	x	x	u	i	x	x
C=CC(C)(C)c1c(O)c(CC=C(C)C)c(O)c2c(=O)c3ccc(O)c(O)c3oc12	u	15µM*	u	u	23µM*	u
Cc1ccc(NC(=O)CSc2nnc(-c3ccccc3)n2C)cc1	x	x	i	u	x	x
CCCCOC(=O)c1ccc(NS(=O)(=O)c2c(C)nc3scc(C)n3c2=O)cc1	x	x	8.2µM*	i	x	x
COc1ccc(CCNC(=O)CCCn2c(=O)c3ccccc3n(CC(=O)Nc3c(C)cc(C)cc3C)c2=O)cc1OC	x	x	u	i	x	x
COc1ccc(OC)c(S(=O)(=O)ON2C(=O)c3ccccc3C2=O)c1	u	4.1µM*	i	u	6.5µM*	u
O=C(NCc1cccs1)c1ccc(CSc2nc3ccncc3n2Cc2ccccc2F)cc1	x	x	i	i	x	x
CC1CCN(S(=O)(=O)c2ccc3c(c2)c(=O)c(C(=O)NC(C)c2ccccc2)cn3C)CC1 (stereo not given)	x	x	i	i	x	x
O=C1c2oc3ccccc3c(=O)c2C(c2ccccc2F)N1Cc1ccc2c(c1)OCO2 (stereo not given)	x	x	i	i	x	x
CC[C@]12CCCN3CCc4c(n(c5ccccc45)[C@@](O)(C(=O)OC)C1)[C@@H]32	-2%	-7%	i	i	11%	-1%
Cn1ccnc1C(O)c1ccccc1 (stereo not given)	-1%	-14%	i	i	0%	1%
O=C(Nc1ccc(S(=O)(=O)NC2=NCCCCC2)cc1)c1ccc(Cl)c([N+](=O)[O-])c1	u	-25%	i	i	21µM*	3%
O=C(C=Cc1cccs1)c1cccs1	-8%	-3%	i	i	u	119%
SMILES	HT1080NT lethal	HT1080 IDH1KD tx	KB-V1 cytotox	KB-3-1 cytotox	MCF10A rerep	SW480 rereplic
CC1Cc2nc(SCC(=O)Nc3ccc(F)cc3)n(C)c(=O)c2S1 (stereo not given)	0%	11%	4.1µM*	i	1%	-2%
COc1ccc(-c2nnc(SCC(=O)Nc3ccc(Cl)cc3)n2C)cc1	-2%	-4%	i	i	3.3µM*	15µM*
O=C(NCc1ccc(F)cc1)C1CCCN(c2nc3ccsc3c(=O)s2)C1 (stereo not given)	-9%	-6%	u	i	12µM*	u
c1ccc2c(Nc3nc(N4CCOCC4)c4ccccc4n3)cccc2c1	21µM*	15µM*	u	u	18µM*	u
COc1ccc(N=Nc2c(C)[nH][nH]c2=O)cc1	-3%	-10%	23µM*	u	0%	0%
CCOC(CNC(=O)c1ccc2c(c1)nc(C)n2-c1cccc(F)c1)OCC	7%	-4%	21µM*	i	-5%	-2%
O=C(C1CCCN(S(=O)(=O)c2ccccc2[N+](=O)[O-])C1)N1CCN(c2ccccc2)CC1 (stereo not given)	1%	12%	5.8µM*	i	-11%	20%
CCNC(=O)COC(=O)c1cc(C)n(-c2ccccc2)c1C	13%	0%	i	i	13%	u
CCC(=O)N1CCc2cc(S(=O)(=O)NC(C(=O)NCCc3ccc(Cl)cc3)C(C)C)ccc21 (stereo not given)	x	x	i	i	x	x
CC(/C=N/NC(=O)c1cccc(F)c1)=C\c1ccccc1	u	u	u	16µM*	u	15µM*
CC(C)c1ccc(S(=O)(=O)c2nnn3c2nc(NC2CCCC2)c2sccc23)cc1	x	x	i	i	x	x
COc1ccc(CN2CCN(C(=O)c3ccccc3C(=O)c3ccccc3)CC2)cc1OC	2%	-1%	16µM*	i	-6%	-4%
